Shown are actives, neighbours in structure and some others; about 3.9% of the full set was active somewhere.
3CLpro inhibitor: SARS-CoV 3CLpro protease inhibitors, primary screen, biochemical, quenched FRET. recombinant SARS-CoV 3CLpro, quenched FRET peptide cleavage. inhibition, % at 6 µM. 290,000 tested, 0.14% active. AID 1706, 2009; in the data active means inhibition above about 12%
BoNT F protease: BoNT/F light chain protease inhibitors, primary screen, biochemical, flow cytometry, MLPCN library. AID 588497, 2011. 360,000 tested, 0.22% active. Multiplex microsphere protease cleavage assay. inhibition, % at 10 µM; in the data active means inhibition above about 35%, passing the limit was not always enough; inconclusive means no clear call, values can overlap the other calls
CCHF vOTU inh: CCHFV vOTU protease inhibitors, primary screen, biochemical, Pep-AMC substrate, fluorescence; inhibition, % at 11.5 µM; 370,000 tested, 0.55% active; in the data active means inhibition above about 30%
Anthrax LF prot: Bacillus anthracis LF protease inhibitors, primary screen, biochemical, multiplex microsphere, MLPCN library | Lethal factor (Bacillus anthracis), P15917 | multiplex microsphere protease cleavage assay | inhibition, % at 10 µM | 360,000 tested, 0.12% active | AID 588501, 2011
BoNT A protease: BoNT/A light chain protease inhibitors, primary screen, biochemical, flow cytometry, MLPCN library | Botulinum neurotoxin type A light chain protease (Clostridium botulinum A str. ATCC 3502) | 360,000 tested, 0.17% active | AID 588499, 2011 | inhibition, % at 10 µM | multiplex microsphere protease substrate cleavage
Bead autofluor: counter-screen for toxin protease inhibitors: compound fluorescence. AID 624483. 360,000 tested, 3.1% active. compound autofluorescence counterscreen, microsphere flow cytometry; stronger effect = higher value. fluorescence intensity (test concentration not listed); in the data active means fluorescence intensity above about 16000; inconclusive means no clear call, values can overlap the other calls
A number is an active result; 0 = inactive; ? = inconclusive; - = no result shown. Unless noted, no stated cut-off is given here; in the data, active means inhibition above about 30%; inconclusive means no clear call, values can overlap the other calls; inactive means below that.

SMILES	3CLpro inhibitor	BoNT F protease	CCHF vOTU inh	Anthrax LF prot	BoNT A protease	Bead autofluor
Cc1noc(C)c1S(=O)(=O)N1CCC(C(=O)NC2CCCc3ccccc32)CC1 (centres undefined)	0	0	0	0	0	0
Cc1ccc(N2CCCn3c2cc(C)c(C#N)c3=O)cc1C	0	0	0	0	0	21058
CC(=O)Nc1ccc(NC(=O)CN2CCN(c3cccc(C(F)(F)F)c3)CC2)cc1	0	0	-	0	0	0
O=C(N[C@H](C(=O)N1CCC[C@H]1C(=O)NC1CCCC1)C1CCCCC1)c1ccc(Cl)cc1Cl	-	-	0	-	-	-
O=C(NCCc1c[nH]c2ccccc12)OCc1cn(Cc2cccc(F)c2F)nn1	-	-	0	-	-	-
c1ccc2c(N3CCCCC3)ncnc2c1	0	0	0	0	0	0
COc1ccc(Nc2ncnc3sc(-c4ccccc4)cc23)cc1	0	0	0	0	?	19970
CCCCCCn1c2c(c(=N)c3c1CCC3)CCC2	0	0	0	0	?	22477
COc1cccc(/C=N\N2CCN(c3ccc(C)cc3)CC2)c1O	-	-	0	-	-	-
O=C(NCc1ccncc1)c1ccc(Br)cc1	0	0	0	0	0	22240
COc1ccc(C(N)=O)cc1N	0	0	0	0	0	20559
Cn1c(SCC(=O)Nc2ccccc2-c2ccccc2)nnc1-c1ccco1	0	0	0	0	0	16441
CCN1C(=O)/C(=C/N(C)C)c2ccccc21	0	0	0	0	0	16312
O=C(/C=C/Nc1cccc(C(F)(F)F)c1)C(F)(F)F	0	0	0	0	?	20521
COc1ccc(-n2c(SCC(=O)Nc3ccc(OCc4ccccc4)cc3)nnc2-c2ccc(C)cc2)cc1	-	-	0	-	-	-
COc1cccc(C(=O)Nc2ccc(NC(C)=O)cc2)c1	0	0	0	0	?	22073
CC(C)N1CCc2c(sc(NC(=S)NC(=O)c3ccccc3)c2C#N)C1	0	0	0	0	32.2	0
CC[C@@H](C)[C@H](NC(=O)Cc1c(C)c2c(cc(C)c3c(C)c(C)oc32)oc1=O)C(=O)O	0	37.5	0	0	0	0
Cc1ccc(N(c2ncnc(N)c2[N+](=O)[O-])C2CCCCC2)cc1	0	0	0	0	0	23258
COc1ccc(OC)c(NC(=O)Nc2ccc(Cl)cc2)c1	0	0	-	0	0	0
Cc1ccc2occ(CN3CCN(Cc4ccccc4)CC3)c(=O)c2c1	0	-	-	-	-	-
Cc1nc2sc(C(=O)NCc3nccs3)c(N)c2c(C)c1Cl	-	-	0	-	-	-
O=C(NCCN1CCOCC1)c1ccc(-c2ccccc2)cc1	0	0	-	0	0	20391
Cc1ccc(CSc2nnc(-c3cc(-c4ccc(C)cc4)n[nH]3)n2N)cc1	-	-	0	-	-	-
O=c1c2c([N+](=O)[O-])cc([N+](=O)[O-])cc2sn1Cc1ccccc1	0	56	0	0	50	0
SMILES	3CLpro inhibitor	BoNT F protease	CCHF vOTU inh	Anthrax LF prot	BoNT A protease	Bead autofluor
CCCCCOC(=O)C1C2C=CC3(CN(c4ccccc4C)C(=O)C13)O2 (centres undefined)	0	0	0	0	0	21724
CC(C)CC(=O)NC(=S)Nc1ccccc1C(F)(F)F	0	0	0	0	0	0
O=C(NNC(=S)Nc1ccccc1)C1CC1	0	0	0	0	0	0
C#CCN(CC=C)Cc1ccc(OC)cc1OC	-	-	0	-	-	-
CCOc1ccc(-n2c(C)nc3cc(C(=O)NCCN4CCOCC4)ccc32)cc1	0	0	0	0	0	0
CCN=C1SC(CC(=O)NC(N)=O)C(=O)N1CC (centres undefined)	0	0	0	0	0	0
N#CC1=C(SCC(=O)NC2CC2)NC(=O)C(C#N)C12CCCCC2 (centres undefined)	0	0	0	0	0	20178
CC(=O)Nc1sc2c(c1CN1CCN(c3ccccn3)CC1)CCCC2	0	0	0	0	0	22350
CCOC(=O)c1c(NC(=O)c2ccccc2N(C)S(=O)(=O)c2ccccc2)sc2c1CCCC2	0	0	0	0	0	0
COc1ccc(CNCC#Cc2ccccc2)cc1	-	-	0	-	-	-
COC(=O)C1=C(C)NC(C)=C(C(=O)OC)C1c1ccc(N(C)C)cc1	0	0	0	0	?	23084
CC(C)C1Cc2c(sc(NC(=S)NC(=O)c3ccccc3)c2C#N)CO1 (centres undefined)	0	0	0	0	0	0
CNC(C)c1cc(OC)ccc1OC (centres undefined)	0	0	0	0	0	0
COc1cc(C=O)ccc1OCCSc1ccc(C)cc1	0	0	0	0	0	18295
CC(CN1CCOCC1)OC(=O)/C=C/c1ccccc1 (centres undefined)	0	0	0	0	0	0
CC(C)(C)N1Cc2nnn(CC3CCCCC3)c2-c2ccccc2S1(=O)=O	-	-	0	-	-	-
Cc1oc(-c2cccc(Cl)c2)nc1CN1CCC(C(=O)NC2CC2)CC1	0	0	0	0	0	0
CS(=O)(=O)N(Cc1ccc(C(=O)NCCSCc2ccco2)cc1)c1ccccc1	0	0	0	0	0	21841
COCCOC(=O)c1c(C)oc2ccc(OC(=O)COc3c(F)c(F)c(F)c(F)c3F)cc12	0	0	0	0	0	22277
COc1ccc2c(c1)[C@@]1(OCCC=C[C@H]1C)C(=O)N2Cc1ccc(Br)cc1	-	-	0	-	-	-
CCCc1cc(C(=O)Cc2ccc(C(=O)OCC)o2)c(O)cc1O	0	0	0	0	0	0
O=S(=O)(NC1CCCCCC1)c1cccc2cccnc12	0	0	0	0	0	16645
O=C1c2ccccc2C(=O)N1CCCc1nc2ccccc2c(=O)n1CCCn1ccnc1	0	0	0	0	0	19567
COc1ccccc1-c1cc(C(=O)Nc2cccnc2)no1	0	0	0	0	0	22187
CCCCCCCCN1CN2Cc3cc(F)ccc3C2CS1(=O)=O (centres undefined)	-	-	0	-	-	-
CCN(CC)CCCOC(=O)C(OC(C)C)(c1ccccc1)c1ccccc1	0	43	0	0	36	?
Cc1c(C(=O)Nc2ccccc2)oc2c1C(=O)CC(C)(C)C2	0	0	0	0	0	0

Source: PubChem BioAssay
